For 7 compounds, Potency results are on record in PubChem BioAssay (Tox21).

“And” between values parts separate entries of the source, which are not always exact repeats. Equal entries are not always repeated. Results filed as inconclusive are left out. Where a structure was tested more than once in an assay, its records may differ in their call. The source made the active and inactive calls. Unless noted, calls follow the shape of the full dose curve.

A short description of experiment [1]: Nuclear factor erythroid 2-related factor 2/antioxidant responsive element (Nrf2/ARE) small molecule agonists: qHTS cell viability counter screen in human keratinocytes (AID 1919968; active = well fitted curve in the direction sought with a large enough effect in the repeat runs; an effect the other way counts as inactive or inconclusive; also: nearly all actives have a fitted effect of over 55% in size; also: potency is read from the fitted curve at half-maximal effect). The method, boiled down: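 Parallel cytotoxicity read: KeratinoSens HaCaT cells, compound treatment 23 h, viability by CellTiter-Fluor fluorescence 1 h post-reagent.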
Experiment [2] can be described thus: Nuclear factor erythroid 2-related factor 2/antioxidant responsive element (Nrf2/ARE) small molecule agonists: luciferase reporter gene qHTS assay in human keratinocytes (AID 1919969). Also: nearly all actives have a fitted effect of over 35% in size. On the technique in general: In a reporter assay the amount or activity of a reporter protein is the signal.
Experiment [3] concerns the target Gonadotropin-releasing hormone receptor (Homo sapiens) (UniProt P30968). Description: Human gonadotropin-releasing hormone receptor (GnRHR) small molecule agonists, calcium flux assay in GnRHR-HEK293 cells (AID 1920063). Also: nearly all actives have a fitted effect of over 35% in size. In a few lines:
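Calcium flux, agonist mode, human GnRHR stably integrated in HEK293; dye 1 h at 37 C before compound; Ex/Em=480/540 kinetic read, 3 min; 15 concentrations, triplicate.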
On the technique in general: A change in cytosolic calcium serves as a functional read-out for many receptors and channels.

For experiment [4], the target named is KiSS-1 receptor (Homo sapiens) (UniProt Q969F8). Description: Human kisspeptin (KISS1R) small molecule agonists, calcium flux assay in KISS1R-HEK293 cells (AID 1920064; active = well fitted curve in the direction sought with a large enough effect in the repeat runs; an effect the other way counts as inactive or inconclusive). The method, boiled down: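 Triplicate 15-concentration series were applied to dye-loaded human KISS1R HEK293 cells, and agonist-evoked calcium fluorescence was captured for 3 min.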
Sequence of KiSS-1 receptor (Homo sapiens) (Q969F8 whole entry, looked up): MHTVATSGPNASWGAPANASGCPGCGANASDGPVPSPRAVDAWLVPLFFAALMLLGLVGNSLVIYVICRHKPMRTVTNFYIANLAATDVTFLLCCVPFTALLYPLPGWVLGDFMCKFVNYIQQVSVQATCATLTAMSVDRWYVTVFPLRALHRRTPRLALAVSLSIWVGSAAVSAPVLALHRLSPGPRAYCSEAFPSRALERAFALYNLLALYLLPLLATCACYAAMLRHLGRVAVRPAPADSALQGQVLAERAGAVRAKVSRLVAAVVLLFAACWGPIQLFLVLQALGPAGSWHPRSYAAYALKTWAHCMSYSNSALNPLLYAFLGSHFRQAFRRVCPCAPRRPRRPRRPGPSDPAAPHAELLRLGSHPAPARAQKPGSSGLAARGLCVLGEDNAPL
Experiment [5] in a line: G protein-coupled receptor (GPCR) small molecule agonists, calcium flux assay: HEK293 wild type cell line counter screen (AID 1920065). In a few lines: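 Non-specific calcium responders were flagged by adding DMSO-dissolved compounds to dye-loaded cells and reading 480/540 nm fluorescence each second for 3 min; ATP served as positive control.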
The nature of experiment [6]: p53 small molecule agonists, cell-based qHTS assay with human liver microsomes (AID 1963577).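 Also: p53 response element beta-lactamase reporter cells with liver microsomes plus NADPH.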 The method, boiled down:
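HLM-supplemented p53RE-bla reporter assay: 16 h compound exposure at 37 C, microsomes and NADPH each 0.5 mg/mL final, read by fluorescence intensity.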

A short description of experiment [7]: p53 small molecule agonists, cell-based qHTS assay with rat liver microsomes (AID 1963578). In a few lines:
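Quantitative HTS of the Tox21 10K library: p53RE-bla cells, rat liver microsomes plus NADPH at 0.5 mg/mL final each, 16 h at 37 C, beta-lactamase fluorescence detection.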

Experiment [8] can be described thus: p53 small molecule agonists, cell-based qHTS assay with human liver microsomes: qHTS cell viability counter screen (AID 1963579). Also: nearly all actives have a fitted effect of over 45% in size. Also: potency is read from the fitted curve at half-maximal effect. In a few lines:
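Viability of p53RE-bla cells is measured as CellTiter-Glo luminescence following a 16 h, 37 C incubation with compound, liver microsomes from human donors and NADPH.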
A general note: Quantitative high-throughput screening tests each substance at several concentrations.

Experiment [9] can be described thus: p53 small molecule agonists, cell-based qHTS assay with rat liver microsomes: qHTS cell viability counter screen (AID 1963580). Also: nearly all actives have a fitted effect of over 45% in size. Also: potency is read from the fitted curve at half-maximal effect. The method, boiled down: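 Cytotoxicity counter screen: intracellular ATP read by CellTiter-Glo luminescence in the p53 reporter wells. HCT-116 p53RE-bla cells were treated for 16 h at 37 C alongside rat liver microsomes and NADPH, each 0.5 mg/mL final.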

Experiment [10] can be described thus: p53 small molecule agonists, cell-based qHTS assay (AID 1963582; active = well fitted activation curve with a large enough effect in the signal ratio in the repeat runs, not every such curve was filed as active; the % refers to the signal ratio). The method, boiled down:
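Beta-lactamase reporter cells (p53RE-bla) treated with compounds for 16 h at 37 C; FRET substrate, 2 h, room temperature; fluorescence intensity.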

In experiment [11] the target is 5-hydroxytryptamine receptor 2A (Homo sapiens) (UniProt P28223). Description: 5-hydroxytryptamine receptor 2A (HTR2A) small molecule antagonists, cell-based qHTS assay (AID 1963586). Also: nearly all actives have a fitted effect of over 45% in size. The method, boiled down: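 CHO cells stably expressing human HTR2A were plated for 18 h at 37 C, then loaded with calcium dye for 1 h. Compounds were preincubated 5 min at room temperature before DOI (4 nM solution) was added. Kinetic fluorescence was read for 3 min.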
Sequence of 5-hydroxytryptamine receptor 2A (Homo sapiens) (P28223 whole entry, looked up): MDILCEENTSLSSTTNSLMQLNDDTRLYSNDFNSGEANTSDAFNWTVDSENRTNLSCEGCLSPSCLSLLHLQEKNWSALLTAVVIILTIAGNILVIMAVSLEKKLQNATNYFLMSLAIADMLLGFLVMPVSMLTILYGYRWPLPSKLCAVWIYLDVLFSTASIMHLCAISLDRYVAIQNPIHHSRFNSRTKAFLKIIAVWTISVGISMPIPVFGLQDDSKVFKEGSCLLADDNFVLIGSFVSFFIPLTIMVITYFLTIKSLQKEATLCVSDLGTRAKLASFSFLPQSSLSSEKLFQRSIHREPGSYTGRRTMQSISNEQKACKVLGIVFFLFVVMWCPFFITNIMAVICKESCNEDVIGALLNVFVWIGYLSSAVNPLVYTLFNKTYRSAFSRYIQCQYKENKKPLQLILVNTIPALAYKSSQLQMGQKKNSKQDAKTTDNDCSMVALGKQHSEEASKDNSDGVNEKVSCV

The target is the same in experiment [12]. Kind of experiment: 5-hydroxytryptamine receptor 2A (HTR2A) small molecule agonists, cell-based qHTS assay (AID 1963587). Also: nearly all actives have a fitted effect of over 30% in size. In a few lines: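 Kinetic calcium-flux fluorescence (2 min, 1 sec intervals) after compound addition in agonist mode. HTR2A-CHO cells were cultured 18 h, then dye-loaded 1 h at 37 C.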
In experiment [13] the target is Muscarinic acetylcholine receptor M1 (Homo sapiens) (UniProt P11229). Description: Cholinergic receptor muscarinic 1 (CHRM1) small molecule antagonists, cell-based qHTS assay (AID 1963588). Also: nearly all actives have a fitted effect of over 40% in size. The method, boiled down: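 Compounds were tested at 15 concentrations in three independent runs. Dye-loaded CHRM1-CHO cells were exposed 5 min at room temperature before stimulation by acetylcholine added at 50nM. Intracellular calcium was read kinetically on FDSS for 3 min.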
Sequence of Muscarinic acetylcholine receptor M1 (Homo sapiens) (P11229 whole entry, looked up): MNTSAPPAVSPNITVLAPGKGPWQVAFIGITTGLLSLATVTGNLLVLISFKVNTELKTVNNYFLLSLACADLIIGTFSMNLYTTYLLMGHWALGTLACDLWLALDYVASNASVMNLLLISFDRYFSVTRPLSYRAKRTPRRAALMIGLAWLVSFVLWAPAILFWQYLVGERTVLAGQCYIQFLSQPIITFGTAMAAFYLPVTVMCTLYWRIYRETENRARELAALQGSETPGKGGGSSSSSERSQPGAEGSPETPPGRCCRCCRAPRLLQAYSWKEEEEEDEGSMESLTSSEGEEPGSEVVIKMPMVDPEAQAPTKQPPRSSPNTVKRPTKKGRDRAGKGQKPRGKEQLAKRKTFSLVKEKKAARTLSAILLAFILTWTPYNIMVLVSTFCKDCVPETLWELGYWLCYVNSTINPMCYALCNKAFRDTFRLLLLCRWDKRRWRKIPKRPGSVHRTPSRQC

For experiment [14] the target is unchanged. Kind of experiment: Cholinergic receptor muscarinic 1 (CHRM1) small molecule agonists, cell-based qHTS assay (AID 1963589). Also: nearly all actives have a fitted effect of over 35% in size. In a few lines: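 qHTS, 15-point titration, 3 independent runs: compounds pin-transferred onto dye-loaded CHRM1-CHO cells (human M1), calcium fluorescence followed every second to detect agonism.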
The nature of experiment [15]: cAMP Responsive Elements (CRE) small molecule agonists, cell-based qHTS assay (AID 1963590). The method, boiled down:
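Quantitative HTS for CRE agonists: HEK 293T CRE-bla cells, overnight plating, 3 h compound incubation at 37 C/5% CO2, then 2 h room-temperature LiveBLAzer B/G FRET substrate loading.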

Experiment [16] can be described thus: cAMP Responsive Elements (CRE) small molecule antagonists, cell-based qHTS assay (AID 1963591; active = well fitted inhibition curve with a large enough effect in the signal ratio in the repeat runs, not every such curve was filed as active; the % refers to the signal ratio). The method, boiled down: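 Fluorescence intensity from cleaved LiveBLAzer B/G substrate (2 h, room temperature) quantified CRE-bla activity in HEK 293T cells exposed 3 h to compound with 0.25 uM final NKH477.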
In experiment [17] the target is Beta-2 adrenergic receptor (Homo sapiens) (UniProt P07550). Kind of experiment: Adrenergic beta2 receptor (ADRB2) small molecule antagonists, cell-based qHTS assay (AID 1963592). Also: nearly all actives have a fitted effect of over 50% in size. Also: potency is read from the fitted curve at half-maximal effect. In a few lines: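 Assay format: CHO-ADRB2 cells, 18-20hr seeding at 37C/5% CO2, then compound plus 1nM isoproterenol agonist mix for 0.5hr RT. Homogeneous time-resolved fluorescence cAMP detection after 1hr, expressed as 665/615 nm ratio.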
Sequence of Beta-2 adrenergic receptor (Homo sapiens) (P07550 whole entry, looked up): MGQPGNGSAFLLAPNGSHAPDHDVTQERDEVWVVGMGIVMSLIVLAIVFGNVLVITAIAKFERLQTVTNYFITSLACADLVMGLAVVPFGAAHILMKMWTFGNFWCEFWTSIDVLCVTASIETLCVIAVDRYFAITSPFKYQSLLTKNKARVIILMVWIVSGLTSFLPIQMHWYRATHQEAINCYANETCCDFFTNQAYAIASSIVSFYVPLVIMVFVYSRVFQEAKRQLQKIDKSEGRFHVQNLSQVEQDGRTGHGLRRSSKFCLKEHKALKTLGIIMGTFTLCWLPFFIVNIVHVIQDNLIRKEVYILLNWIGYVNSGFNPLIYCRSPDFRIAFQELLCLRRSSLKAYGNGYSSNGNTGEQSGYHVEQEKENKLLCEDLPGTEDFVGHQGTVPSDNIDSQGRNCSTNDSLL

The target in experiment [18] is D(2) dopamine receptor (Homo sapiens) (UniProt P14416). Kind of experiment: Dopamine D2 receptor (DRD2) small molecule antagonists, cell-based qHTS assay (AID 1963595; active = well fitted inhibition curve with a large enough effect in the signal ratio in the repeat runs, with a control signal flat; the % refers to the signal ratio). In a few lines: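 HEK293 cells stably expressing DRD2 were preincubated with 0.1 mM Ro20-1724, then with compound for 10 min at room temperature. Cells were stimulated with 200 nM NKH477 plus 12 nM quinpirole for 30 min, and cAMP was read by HTRF.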
Sequence of D(2) dopamine receptor (Homo sapiens) (P14416 whole entry, looked up): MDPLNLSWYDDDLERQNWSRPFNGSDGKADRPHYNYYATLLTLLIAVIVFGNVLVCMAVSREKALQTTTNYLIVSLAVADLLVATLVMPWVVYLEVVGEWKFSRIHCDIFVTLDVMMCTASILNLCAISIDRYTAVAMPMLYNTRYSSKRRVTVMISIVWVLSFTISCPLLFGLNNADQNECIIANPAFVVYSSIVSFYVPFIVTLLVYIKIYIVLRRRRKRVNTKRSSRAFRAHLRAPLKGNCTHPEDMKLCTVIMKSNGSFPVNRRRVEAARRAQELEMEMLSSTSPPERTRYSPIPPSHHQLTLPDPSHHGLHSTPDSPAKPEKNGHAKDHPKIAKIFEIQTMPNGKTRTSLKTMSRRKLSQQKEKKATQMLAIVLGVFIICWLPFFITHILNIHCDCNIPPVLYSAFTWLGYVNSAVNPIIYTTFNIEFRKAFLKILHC

Experiment [19] has the same target. Description: Dopamine D2 receptor (DRD2) small molecule agonists, cell-based qHTS assay (AID 1963594). Also: nearly all actives have a fitted effect of over 35% in size. The method, boiled down:
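cAMP accumulation in DRD2-HEK293 cells measured by HTRF after 1 h detection; compounds added 10 min before NKH477 (200nM […]) forskolin-analogue stimulation, 30 min at room temperature, with Ro20-1724 present at 0.1 mM final.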

The nature of experiment [20]: p53 small molecule agonists, cell-based qHTS assay: qHTS cell viability counter screen (AID 1963581). Also: nearly all actives have a fitted effect of over 45% in size. In a few lines:
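Multiplexed with the reporter read, a CellTiter-Glo step (30 min, room temperature) gauges ATP-based viability of HCT-116 p53RE-bla cells after 16 h compound incubation at 37 C.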

Sequence of Gonadotropin-releasing hormone receptor (Homo sapiens) (P30968 whole entry, looked up): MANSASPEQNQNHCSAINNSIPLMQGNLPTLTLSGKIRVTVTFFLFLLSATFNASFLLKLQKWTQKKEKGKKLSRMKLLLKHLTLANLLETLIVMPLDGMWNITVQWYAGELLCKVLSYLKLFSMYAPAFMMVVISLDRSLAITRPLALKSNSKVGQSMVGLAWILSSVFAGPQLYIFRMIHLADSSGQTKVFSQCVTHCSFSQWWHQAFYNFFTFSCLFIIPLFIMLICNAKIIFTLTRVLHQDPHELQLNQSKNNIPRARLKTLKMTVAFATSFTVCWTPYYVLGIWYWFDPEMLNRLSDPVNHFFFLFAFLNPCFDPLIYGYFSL

For `COC(=O)c1c(C(F)F)nc(C(F)(F)F)c(C2=NCCS2)c1CC(C)C`, the Potency result in [1], in experiment [2], in experiment [3], in experiment [4], in experiment [5] and in [6] was “inactive” throughout. For the same compound, the Potency result in [7], in experiment [8], in [9], in [10], in [11] and in [12] was “inactive” in each case. The Potency result in experiment [13], in [14], in experiment [15], in [16], in [17] and in [18] was “inactive” each time.
Turning to `ClC(Cl)=C(c1ccc(Cl)cc1)c1ccc(Cl)cc1`, the Potency in experiment [1] was 39.5 µM (active). The Potency result in [2], in [3], in experiment [4], in experiment [5], in experiment [6] and in [7] was “inactive” in each case. The Potency result in experiment [8], in [9], in experiment [10], in experiment [11], in experiment [12] and in [13] was “inactive” in each case. For the same compound, the Potency result in experiment [15], in experiment [16], in experiment [17], in experiment [19] and in [18] was “inactive” each time.
For the compound `CCC(Br)(CC)C(=O)NC(N)=O`, the Potency entry in [1], in experiment [2], in experiment [3], in experiment [4], in [5] and in [6] was “inactive” each time. In addition, the Potency result in [7], in experiment [8], in experiment [9], in [10], in [11] and in [12] was “inactive” in each case. Also, the Potency result in experiment [13], in experiment [15], in experiment [16], in [17], in [19] and in [18] was “inactive” throughout.
Take `CCN(CC)C(=O)C(C)Oc1cccc2ccccc12` (centres undefined): the Potency entry in experiment [1], in experiment [2], in experiment [3], in [4], in [5] and in [6] was “inactive” throughout. For the same compound, the Potency entry in [7], in experiment [8], in experiment [9], in experiment [11], in experiment [12] and in experiment [13] was “inactive” in each case. In addition, the Potency entry in experiment [14], in experiment [15], in [16], in experiment [17], in [19] and in experiment [18] was “inactive” each time.
Regarding `COc1ccccc1OC`, the Potency entry in experiment [1], in [2], in experiment [3], in experiment [4], in [5] and in [6] was “inactive” in each case. For the same compound, the Potency result in [7], in experiment [8], in experiment [20], in [10], in experiment [11] and in experiment [12] was “inactive” in each case. The Potency entry in [13], in experiment [14], in experiment [15], in experiment [16], in experiment [17] and in [19] was “inactive” each time. Also, the Potency result in experiment [18] was “inactive”.
In the case of `CCOC(=O)c1cncn1C(C)c1ccccc1` (centres undefined), the Potency result in experiment [1], in experiment [2], in experiment [3], in [4], in experiment [5] and in experiment [6] was “inactive” throughout. In addition, the Potency result in experiment [7], in experiment [8], in [9], in [10], in [11] and in experiment [12] was “inactive” throughout. In addition, the Potency entry in experiment [13], in experiment [14], in [15], in experiment [16], in [17] and in [19] was “inactive” throughout. For the same compound, in experiment [18], the Potency result was “inactive”.
In the case of `O=c1[nH]c2ccccc2n1C1CCN(CCCC(c2ccc(F)cc2)c2ccc(F)cc2)CC1`, the Potency in experiment [1] is 27.3 µM (active) and 13.3 µM (active); in [8], 28.9 µM (active) and inactive; in experiment [9] it was 40.8 µM (active) and inactive; in experiment [17], 33.5 µM (active). In addition, the Potency result in [2], in experiment [3], in [4], in [5], in [6] and in experiment [7] was “inactive” each time. The Potency result in [12], in [13], in [14] and in [19] was “inactive” each time.
